From PubChem BioAssay AID2599 (Sanford-Burnham Center for Chemical Genomics, 2010)
Out of some 330,000 compounds screened, about 5,800 (1.8%) were called active. The full list was thinned out, with actives kept by preference. Unmarked numbers belong to inactive results.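 Rule for the calls: active = inhibition above about 50% at the single tested dose (limit read from the data); inactive = the rest.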

The compounds below were run against Sentrin-specific protease 6 (Homo sapiens) (UniProt Q9GZR1) (assay: inhibition of human SENP6 catalytic domain – biochemical, luminescence, uHTS, primary screen (AID 2599;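 note: plate controls were DMSO wells with enzyme for no effect and DMSO wells lacking enzyme for full effect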)). Conditions: Recombinant SENP6 catalytic domain, aminoluciferin luminescence; at 10 µM; active compounds read high.
Sentrin-specific protease 6 (Homo sapiens), sequence (Q9GZR1 628-1112 limits assumed): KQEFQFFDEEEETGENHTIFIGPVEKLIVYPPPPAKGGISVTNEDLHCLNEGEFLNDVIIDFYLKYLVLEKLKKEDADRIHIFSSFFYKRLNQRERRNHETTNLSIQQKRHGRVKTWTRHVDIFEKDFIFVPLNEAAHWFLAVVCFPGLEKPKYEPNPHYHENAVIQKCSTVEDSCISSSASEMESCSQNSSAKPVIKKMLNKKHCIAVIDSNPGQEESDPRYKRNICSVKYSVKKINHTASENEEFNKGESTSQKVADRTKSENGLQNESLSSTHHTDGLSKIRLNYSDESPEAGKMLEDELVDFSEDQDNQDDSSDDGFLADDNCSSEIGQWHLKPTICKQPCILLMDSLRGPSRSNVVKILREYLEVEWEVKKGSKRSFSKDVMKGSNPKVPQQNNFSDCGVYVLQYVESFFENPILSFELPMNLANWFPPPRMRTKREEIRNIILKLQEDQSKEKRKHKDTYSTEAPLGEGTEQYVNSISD

| Compound | inhibition |
| --- | --- |
| COc1cc(Cn2c(N)c(C(=O)NCc3ccco3)c3nc4ccccc4nc32)cc(OC)c1OC | 83.6% (active) |
| C/C(=N/O)c1ccc2ccc3ccccc3c2c1 | 53.8% (active) |
| COc1ccc(NC(=O)N2CCC3(CC2)OCCO3)c(OC)c1 | -19.7% |
| O=[N+]([O-])c1cnc2ccc3ccccc3c2c1 | -4.31% |
| CCOC(=O)c1c(N)n(Cc2ccccc2)c2nc3ccccc3nc12 | 29.7% |
| O=C(c1cc(-c2ccncc2)nc2ccccc12)N1CCC2(CC1)OCCO2 | 5.91% |
| O=C(NC(=S)N1C[C@H]2C[C@H](C1)c1cccc(=O)n1C2)c1ccc(F)cc1 | 0.817% |
| Cc1cc2ccccn2c1C(C[N+](=O)[O-])c1c(F)cccc1Cl (stereo not given) | -24.7% |
| CCOC(=O)c1c(N)n(CCN2CCOCC2)c2nc3ccccc3nc12 | -28.7% |
| CCCCCCCCCCCCn1ccc(=N)cc1 | -35.7% |
| CC[N+](CC)(CC)CCCCCCCCCC[N+](CC)(CC)CC | -14.6% |
| O=c1[nH]c(=O)n(-c2ccc(F)cc2)c(O)c1C=NCCN1CCCCC1 | -0.13% |
| CC(=O)N1CN2CN(C(C)=O)CC(C(=O)c3ccc(Br)cc3)(C2)C1 | -9.66% |
| O=C(Nc1cccc2ccccc12)N1CCC2(CC1)OCCO2 | 63.7% (active) |
| C/C(CCc1c[nH]c2ccccc12)=N\O | -0.527% |
